The values below come from PubChem BioAssay AID1578 (Sanford-Burnham Center for Chemical Genomics, 2009).

The structures appear in SMILES notation. Values joined by “and” are separate entries in the source; they are usually repeats but may differ in a detail not shown here. Equal values may be shown once. Among all 290,000 compounds or so, about 3,000 (1%) were called active. No stated cut-off is given here; in the data, active means inhibition mostly above about 36% (no sharp cut-off); inactive means mostly below about 34%. The sample as a whole holds a higher share of actives than the screen did. Some compounds were tested as several samples or in several runs, with calls that do not always agree.

The test can be described thus: inhibition of NOD1-driven NF-kB reporter – cell-based, luminescence, uHTS, primary screen (AID 1578).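 Further: HEK-293T reporter cells stimulated with the NOD1 agonist gamma-tri-DAP.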 The note with it: NOD1-driven NF-kB luciferase reporter cells, at 4 µM, stronger effect = higher value.
In the case of `Cc1ccc(C(=O)NCCCNC(=O)c2ccc(Cl)cc2)cn1`, the inhibition was -10.8% (inactive).
As to `Cn1c(Oc2ccc(Cl)cc2)c(C=O)c2ccccc21`, the inhibition was 22.8% (inactive).
The figure for `CCC(C)[C@H](NC(=O)N1CCn2c1nc1ccccc12)C(=O)NCc1ccccc1` (some centres not stated) is -0.4% (inactive); for `CN(C)CCCC(=O)c1ccc2c(c1)OCO2` it is -10.8% (inactive).
As to `O=C(O)c1cc(-c2ccco2)nc2ccc(Br)cc12`, the inhibition was 75.3% (active) and -18.2% (inactive).
The figure for `COc1ccc(CN(C)c2nc(-c3cccnc3)nc3ccccc23)cc1OC` is 36.1% (inactive); for `COc1ccc(-c2nc3ccccn3c2NCc2ccc3c(c2)OCO3)cc1` it is -27.1% (inactive).
Take `CC(C)n1c(=O)n(CC(=O)NCC2CCCO2)c(=O)c2c3c(sc21)COC(C)(C)C3` (configuration not stated): the inhibition was -14% (inactive).
The figure for `COC(=O)c1nn(-c2ccc3c(c2)CCN3C(C)=O)cc1O` is 78.5% (active); for `CCOC(=O)c1ccc(N2C(=O)C(C)=C(C)C2=O)cc1` it is -37.3% (inactive).
The figure for `COc1ccc(OCCC(=O)N2CCOCC2)cc1` is -24% (inactive); for `Oc1c(Br)cc(Br)cc1C=NCc1ccc(F)cc1` it is 64.2% (active).
For the compound `CCCCn1c(=O)[nH]c(=O)c2c1nc(CN1C(=O)c3ccccc3S1(=O)=O)n2CCC`, the inhibition was -23.3% (inactive).
As for `CCCCn1c2c(c(=N)c3ccccc31)CCC2`, the inhibition was -6.7% (inactive).
The figure for `COCCn1c(C)cc(C(=O)COC(=O)c2ccc(Br)o2)c1C` is -30.4% (inactive); for `Fc1ccc2nc(Nc3nc4c(F)cc(F)cc4s3)sc2c1` it is 2.7% (inactive).
Take `C/C(=N\NC(=O)c1ccc2ccccc2c1)c1cccs1`: the inhibition is -67.5% (inactive).
Take `O=c1[nH]c(C2CCN(S(=O)(=O)c3ccc(C(F)(F)F)cc3)CC2)nc2c1nnn2Cc1ccccc1`: the inhibition was -8.3% (inactive).
The figure for `COc1cc(/C=C/C(=O)N2C(=O)c3cccc(N)c3C2=O)cc(OC)c1OC` is 17.4% (inactive); for `N#C/C(=C\c1ccccc1[N+](=O)[O-])C(=O)NCc1ccccc1` it is -5% (inactive); for `CC1CCN(c2ccc(-c3cccs3)nn2)CC1` it is 31.4% (active).
The figure for `CCCN(CC(=O)Nc1ccc(C(N)=O)cc1)CC(=O)Nc1ccc(Cl)cc1Cl` is -30.3% (inactive).
The figure for `N#C/C(=C(/O)CCl)c1nc(-c2ccccc2)cs1` is -4.2% (inactive).
As to `Cc1ccc2c(c1)c1c3n2CCN(C(=O)CCl)C3CCC1` (configuration not stated), the inhibition is 52.3% (inactive).
The figure for `COc1c(OC)c(O)c2c(=O)cc(-c3c(O)cccc3O)oc2c1OC` is 2.2% (inactive); for `CN(/N=C/c1cc(Cl)ccc1O)C1=NS(=O)(=O)c2ccccc21` it is 30.8% (active); for `O=C(O)c1cccc(N/N=C/c2ccc(F)c(F)c2)c1` it is -12.4% (inactive).
Turning to `Cc1cc(C)cc(NCc2ccncc2)c1`, the inhibition was -8.1% (inactive).
The figure for `COc1cscc1C(N)=O` is 6.7% (inactive); for `O=C(O)c1ccc2c(=O)n3c(nc2c1)/C(=C/c1ccc(C(F)(F)F)cc1)CC3` it is 1.9% (inactive).
The figure for `COc1ccccc1NS(=O)(=O)c1cc(NC(=O)c2cc3ccccc3oc2=O)ccc1C` is 42.3% (inactive); for `CN1C(=O)N(C)c2ccc(C=O)c3cccc1c23` it is -32.8% (inactive); for `Cc1ccc(C2(C)NC(=O)N(CC(=O)Nc3cc(S(=O)(=O)N(C)C)ccc3C)C2=O)cc1` (configuration not stated) it is -19.4% (inactive).
The figure for `COC(=O)C(CCSC)NS(=O)(=O)c1ccc(Cl)cc1` (configuration not stated) is -19.4% (inactive); for `COc1ccc2nc(Nc3nc(CSc4nc5ccccc5[nH]4)cc(=O)[nH]3)nc(C)c2c1` it is -25.6% (inactive); for `Cc1ccc(CC(=O)Nc2ncc([N+](=O)[O-])s2)cc1` it is -37.4% (inactive).
Regarding `O=C(CNC(=S)N(CCCN1CCOCC1)Cc1cccs1)NCc1ccc(Cl)cc1`, the inhibition was -16.7% (inactive).
The figure for `Cc1ccc(OCC(=O)N2CCc3ccccc3C2)cc1` is 4.6% (inactive).
The figure for `Cc1ccc(CCNS(=O)(=O)c2ccc3c(c2)NC(=O)CCS3)cc1` is -8.7% (inactive); for `Cc1ccc(C(C)C)c(OC/C(O)=C(\C#N)c2nc3ccccc3[nH]2)c1` it is 36.3% (active).
The figure for `CNC(=S)NCCc1ccc(OC)c(OC)c1` is 24.7% (inactive).
On to `Cc1ccc2nc(-c3cc(-c4ccccc4)no3)cn2c1`, for which the inhibition was -4.9% (inactive).
The figure for `O=C(NCC(Cl)c1ccc2ccccc2c1)c1c(F)cccc1F` (configuration not stated) is 31.2% (active).
The figure for `CC(=O)NCc1ccc(-c2csc(N)n2)s1` is 1.1% (inactive).
The figure for `Cc1ccc(CN2C(=O)CSC2c2ccc(F)cc2)cc1` (configuration not stated) is -22.3% (inactive).
With `CCCc1cc(-c2n[nH]c(=S)n2-c2cccc(C)c2)cs1`, the inhibition was -9.6% (inactive).
The figure for `O=C(NC1=NCCS1)C12CC3CC(CC(C3)C1)C2` is -23.8% (inactive); for `O=C(O)c1cccc(Nc2ccc([N+](=O)[O-])cn2)c1` it is -19.2% (inactive); for `CC1(C)CC(N2CCCCC2)=CC(=[N+]2CCCCC2)C1` it is 36.9% (inactive).
The figure for `CC(C)c1ccc(NC(=O)COC(=O)CCC(=O)c2cccs2)cc1` is 5.4% (inactive); for `COc1ccccc1-c1nc(C#N)c(N2CCN(c3ccccc3)CC2)o1` it is -2.9% (inactive).
The figure for `CCCn1c(=O)c(C(=O)NNC(=O)c2ccc(Cl)cc2Cl)c(O)c2ccccc21` is -6.2% (inactive).
`COC(=O)Cc1csc(NC(=O)CSc2nnc3ccccn23)n1`: the inhibition was -22.5% (inactive).
The figure for `COc1ccc2nc(-n3c(O)c(C4=c5ccccc5=NC4=O)[nH]c3=S)sc2c1` is 93% (active).
The figure for `COc1ccc(-c2cc(C(=O)N3CCN(S(=O)(=O)c4ccccc4)CC3)[nH]n2)cc1` is 4.3% (inactive); for `Cc1c(C(=O)NCCSCc2cccc(C(F)(F)F)c2)cnn1-c1ccc(F)cc1` it is -3.5% (inactive).
The figure for `Cc1nc(N2CCN(c3ccccn3)CC2)c2c(C)c(C(=O)Nc3c(F)cc(F)cc3Br)sc2n1` is -28.6% (inactive); for `COc1ccc(OCc2cccc(C(=O)NN)c2)cc1` it is 38.9% (inactive).
Take `O=C(Nc1ccon1)C12CC3CC(C1)CC(n1cnc([N+](=O)[O-])n1)(C3)C2`: the inhibition is -18.8% (inactive).
The figure for `COc1cccc(-n2c([S-])c(C(=O)Nc3ccc(C(F)(F)F)cc3)[n+]3ccccc23)c1` is -8.9% (inactive); for `Brc1ccc2[nH]c3c(N4CCc5ccccc5C4)ncnc3c2c1` it is -5.4% (inactive).
The figure for `CCOc1ccc(C(=O)NCc2ccncc2)cc1` is -14.8% (inactive).
The figure for `CN1C2CCC1/C(=C\c1ccccc1)C(=O)/C2=C\c1ccccc1` is 36.3% (inactive); for `CCCCCCCCSc1nnc(/N=C/N(C)C)s1` it is -11.4% (inactive); for `O=C(CSc1nc2ccccc2c(=O)n1CCCN1CCOCC1)c1c[nH]c2ccccc12` it is 41% (inactive).
As for `c1ccc(CN(Cc2ccccc2)c2ncnc3c2nnn3Cc2ccccc2)cc1`, the inhibition was -2.6% (inactive).
The figure for `COc1ccc2sc3ccccc3c(=O)c2c1` is -32.1% (inactive); for `Oc1cccc2ccc(/C=C/c3cccs3)nc12` it is -7.6% (inactive); for `O=c1cc(C(Cl)(Cl)Cl)oc2c1ccc1ccccc12` it is 82.3% (active).
The figure for `O=C(Nc1ccc(S(=O)(=O)N2CCCCC2)cc1)c1ccncc1` is 9.7% (inactive); for `Cc1nn(C)c(Oc2ccccc2)c1CCNS(=O)(=O)c1ccccc1` it is 14.8% (inactive).
The figure for `COCc1cc(C)nc(N2CCCCC2)c1C#N` is -7.1% (inactive); for `CSC1=C(C#N)C(=O)NC(c2ccccc2O)S1` (configuration not stated) it is -3.8% (inactive).
Consider `CN1C=C/C(=C\c2cc[n+](C)c3ccccc23)c2ccccc21`, for which the inhibition is 20.8% (inactive).
The figure for `COc1ccc(C(=O)c2coc3ccc(O)c(CN4CCCCC4)c23)cc1` is 9.4% (inactive); for `CC(C)N(Cc1ccccc1)C(=S)Nc1ccccc1F` it is -3.5% (inactive); for `COc1ccc(NC(=O)Nc2c(C)noc2-c2ccccc2)cc1` it is -7.5% (inactive).
The figure for `CCc1cccc(NC(=O)CCS(=O)(=O)c2ccc3c(c2)NC(=O)CO3)c1` is -12.9% (inactive); for `C/C(=C\c1ccccc1)C(=O)Nc1cc(C)on1` it is -6.1% (inactive); for `Cc1ccccc1Nc1n[nH]c(C)c1[N+](=O)[O-]` it is -24.5% (inactive).
Consider `C#CCNC(=O)C1=C[C@@H](c2cn(C(C)=O)c3ccccc23)C[C@@H](OCc2ccc(CO)cc2)O1`, for which the inhibition was -23.5% (inactive).
On to `CS(=O)(=O)c1nc(-c2ccc(Br)cc2)cc(-c2ccccc2)c1C#N`, for which the inhibition is 40.6% (inactive).
The figure for `COc1cccc(=O)c2c(C)n(-c3ccc(C(=O)O)cc3)c(C)c12` is 58.9% (active).
The figure for `COc1ccc(NC(=O)c2cc(-c3cc(OC)c(OC)c(OC)c3)nc3ccccc23)cc1OC` is 43.8% (inactive); for `CCS(=O)(=O)c1ccc(N=Nc2ccc(O)c3ncccc23)c(OC)c1` it is -30% (inactive).
As for `CCN(CC)S(=O)(=O)c1ccc(OC)c(NC(=O)CSc2cc(C)ccc2C)c1`, the inhibition is -19.1% (inactive).
The figure for `CC(c1ccccc1)N1CCn2c(nc3cc(NC(=O)c4cccs4)ccc32)C1` (configuration not stated) is 0.3% (inactive); for `Clc1ccc(CNCC2CCCO2)cc1` (configuration not stated) it is 5.9% (inactive); for `O=C(Nc1ccc2oc(-c3cccnc3)nc2c1)c1ccc(Br)o1` it is -16.5% (inactive).
In the case of `CCc1c(O)nc(SCC(=O)Nc2ccccc2C)n(-c2ccc(C)cc2)c1=O`, the inhibition is -22.6% (inactive).
The figure for `Cc1cccc(N2CCN(Cc3nc(-c4ccccc4Cl)oc3C)CC2)n1` is -11.6% (inactive); for `Oc1csc(Cc2nc(-c3ccc4ccccc4c3)cs2)n1` it is 4.6% (inactive).

As a reminder, the inhibition is the change of the read-out against control, counted positive when it falls.
